# Laboratory results reported in PubChem BioAssay.
# Entries with a potency or affinity are not part of this list. Records with an inconclusive call do not appear. A number with no mark means an inactive call. Active and inactive are the calls of the source.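 How the source made its calls, unless noted: active means a dose-response fit showing signal loss, with half-maximal concentration no higher than twice the top tested dose; inconclusive means flat fit between 30% and 70% signal loss, or poor fit; inactive means the rest.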
# Columns and labels:
# [1] = HepG2 cell cytotoxicity, dose response, cytotoxicity control, cherry-picks, set 2 (AID 687002)
# [2] = HeLa cell cytotoxicity, dose response, cytotoxicity control, ATP luminescence, cherry-pick samples (AID 687004;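 active means a fitted half-maximal concentration no higher than twice the top valid tested dose, with signal falling as cells die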)
# [3] = inhibitors of PAX8-driven TPO luciferase reporter, dose response, RMG-I cells, cherry-pick (AID 687027;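 active means every replicate test run called active, with the signal dropping as expected and potency within twice the top valid dose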)
# [4] = cytotoxicity in PAX8-dependent RMG-1 cells, dose response, cell-based, cherry-pick (AID 687029;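 active means signal drop whose fitted half-maximal concentration is at most twice the top valid dose, in every test run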;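 further: cells exposed to compound for 96 hours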)
# [5] = cytotoxicity in IOSE-T80 ovarian epithelial cells, dose response, selectivity assay for PAX8 inhibitor project, cell-based, cherry-pick (AID 687032;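 active means fitted half-maximal concentration for viability loss no higher than twice the top valid dose, in every repeat run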;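 further: cells exposed to compound for 96 h before reading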)
# [6] = inhibitors of CMV-promoter luciferase reporter, dose response, counter-screen for Pax8 inhibitor project, cell-based, HEK293, luminescence, dry powder (AID 743020;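 active means signal-lowering compounds whose fitted half-maximal concentration is at or below twice the top tested dose in every run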;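 further: HEK293 cells stably expressing the CMV luciferase reporter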)
# [7] = non-specific cell cytotoxicity, dose response, cytotoxicity control for PAX8 inhibitor project, plate reader, dry powder samples (AID 743021; call rule not given here)
smiles,measurement,setting,value
CC(C)CC1(C)N=C(c2ccccc2)C(=S)N1 (stereo unspecified),outcome,[1],inactive
same,outcome,[2],inactive
Cc1c(C(=O)NC(=S)Nc2ccccc2N2CCCC2)cccc1[N+](=O)[O-],outcome,[1],inactive
same,outcome,[2],inactive
COC(=O)C1=C(C)N(Cc2ccc(Cl)cc2)C(=S)NC1c1ccc(Br)cc1 (stereo unspecified),outcome,[1],inactive
same,outcome,[2],inactive
COC(=O)C1=C(C)N(Cc2ccc(F)cc2)C(=S)NC1c1cccc(F)c1 (stereo unspecified),outcome,[1],inactive
same,outcome,[2],inactive
Cc1cc(Cl)ccc1NC(=S)NCc1ccc(F)cc1,outcome,[1],inactive
same,outcome,[2],inactive
C[C@H](CO)N1C[C@H](C)[C@@H](CN(C)Cc2ccc(Oc3ccccc3)cc2)Oc2ccc(NS(=O)(=O)c3cn(C)cn3)cc2CC1=O,outcome,[1],inactive
same,outcome,[2],inactive
Cc1cc(C(=O)NC(=S)Nc2ccccc2N2CCOCC2)ccc1[N+](=O)[O-],outcome,[1],inactive
same,outcome,[2],inactive
COc1ccc(CNC(=S)NCc2ccc(OC(C)C)cc2)cc1,outcome,[1],inactive
same,outcome,[2],inactive
COC(=O)C1=C(C)N(Cc2ccc(Cl)cc2)C(=S)NC1c1ccc(F)cc1 (stereo unspecified),outcome,[1],inactive
same,outcome,[2],inactive
CCC(=O)N(C)C[C@@H]1Oc2cc(C#CC(C)(C)O)ccc2S(=O)(=O)N([C@@H](C)CO)C[C@H]1C,outcome,[1],inactive
same,outcome,[2],inactive
COC(=O)C1=C(C)N(Cc2ccc(Br)cc2)C(=S)NC1c1ccc(OC)cc1 (stereo unspecified),outcome,[1],inactive
same,outcome,[2],inactive
CCc1ccc(C(C)NC(=S)NCc2ccc(F)cc2)cc1 (stereo unspecified),outcome,[1],inactive
same,outcome,[2],inactive
COC(=O)C1=C(C)N(Cc2ccc(F)cc2)C(=S)NC1c1cccc(Br)c1 (stereo unspecified),outcome,[1],inactive
same,outcome,[2],inactive
Cc1cc(C)c2nc(N3CCN(C(=O)c4cccs4)CC3)sc2c1,outcome,[1],inactive
same,outcome,[2],inactive
COC(=O)C1=C(C)N(Cc2ccc(Cl)cc2)C(=S)NC1c1ccccc1 (stereo unspecified),outcome,[1],inactive
same,outcome,[2],inactive
C[C@H](CO)N1C[C@H](C)[C@H](CN(C)C(=O)Nc2ccc3c(c2)OCO3)Oc2ncc(C#CC(C)(C)O)cc2C1=O,outcome,[1],inactive
same,outcome,[2],inactive
S=C(Nc1ccccc1)Nc1cc(Cl)ccc1Oc1ccccc1,outcome,[1],inactive
same,outcome,[2],inactive
O=C(NC(=S)Nc1cc(Cl)ccc1N1CCOCC1)c1ccccc1[N+](=O)[O-],outcome,[1],inactive
same,outcome,[2],inactive
S=C(NCCCc1ccccc1)Nc1ccccc1,outcome,[1],inactive
same,outcome,[2],inactive
COC(=O)C1=C(C)N(Cc2ccccc2)C(=S)NC1c1cccc(OC)c1 (stereo unspecified),outcome,[1],inactive
same,outcome,[2],inactive
O=C(COC(=O)CCC1CCCC1)Nc1nc2c(F)c(F)c(F)cc2s1,outcome,[1],inactive
same,outcome,[2],inactive
C[C@H]1CCCCO[C@@H](CN(C)Cc2ccncc2)[C@@H](C)CN([C@@H](C)CO)C(=O)c2cc(NC(=O)Nc3ccccc3)ccc2O1,outcome,[1],inactive
same,outcome,[2],inactive
CCOC(=O)NC(=S)Nc1ccc(C(C)(C)C)cc1,outcome,[1],inactive
same,outcome,[2],inactive
O=C1/C(=C\c2ccco2)SC(=S)N1c1ccc(O)cc1,outcome,[3],inactive
same,outcome,[4],inactive
same,outcome,[5],inactive
same,outcome,[6],inactive
same,outcome,[7],inactive
CCc1ccc(C(=O)NC(=S)NCc2cccnc2)cc1,outcome,[1],inactive
same,outcome,[2],inactive
CCCCCCCCC(=O)NCCOc1ccccc1,outcome,[3],inactive
same,outcome,[4],inactive
same,outcome,[5],inactive
same,outcome,[6],inactive
same,outcome,[7],inactive
O=C(NC(=S)Nc1ccc(Br)cc1)C1CCC1,outcome,[1],inactive
same,outcome,[2],inactive
COC(=O)CN1C(=S)N(C)C(=O)C1CC(=O)Nc1ccccc1 (stereo unspecified),outcome,[3],inactive
same,outcome,[4],inactive
same,outcome,[5],inactive
same,outcome,[6],inactive
same,outcome,[7],inactive
O=C(c1ccc2c(c1)OCO2)N1CCN(c2ccc(C(F)(F)F)cn2)CC1,outcome,[3],inactive
same,outcome,[4],inactive
same,outcome,[5],inactive
same,outcome,[6],inactive
same,outcome,[7],inactive
CC=Cc1ccc2n(c1=O)C[C@@H]1[C@@H](CO)[C@H](C(=O)N3CCc4ccccc4C3)N(C(=O)C3CC3)[C@H]21 (mixture of isomers),outcome,[1],inactive
same,outcome,[2],inactive
Cc1ccc(NC(=O)NC(=O)COc2ccc(Cl)cc2Cl)c(C)c1,outcome,[3],inactive
same,outcome,[4],inactive
same,outcome,[5],inactive
same,outcome,[6],inactive
same,outcome,[7],inactive
Cn1cc(/C=C(\C(=O)O)C(C(=O)O)=C2CCCCC2)c2ccccc21,outcome,[3],inactive
same,outcome,[4],inactive
same,outcome,[5],inactive
same,outcome,[6],inactive
same,outcome,[7],inactive
COC(=O)C1=C(C)N(Cc2ccc(Br)cc2)C(=S)NC1c1cccc(Cl)c1 (stereo unspecified),outcome,[1],inactive
same,outcome,[2],inactive
Cc1c(Cl)cccc1NC(=S)NCCc1ccc(Cl)cc1,outcome,[1],inactive
same,outcome,[2],inactive
